# According to PubChem BioAssay AID1159580 (chemical genetic matrix, 2015):
# Several values for one entry are separate records, joined by “and”; a condition that tells them apart may be missing. Equal entries are not always repeated. The campaign covered roughly 5,500 compounds. About 2,000 (36%) were called active. Inconclusive results (about 18%) are left out. The list shows a part of the results. Unmarked numbers belong to inactive results. Rule as the data show it: active = normalized growth mostly below about 0.91 (no sharp cut-off); inconclusive = no clear call, values can overlap the other calls; inactive = mostly above about 0.92.
# Test: chemical genetic growth profiling, strain panel (AID 1159580);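 also: tested at 20 µM; growth read once vehicle control cultures reached saturation at 30 °C; 1 = growth at the plate median or of vehicle wells; lower values mean less growth of the strain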
# Details: S. cerevisiae deletion strains, growth OD
compound,measurement,setting,value
C[C@H](CCC(=O)O)[C@H]1CCC2C3C(=O)CC4CC(=O)CC[C@]4(C)C3CC(=O)[C@@]21C (some centres not stated),normalized growth,"locus YAL021C, strain ccr4, hits give low values",0.908
same,normalized growth,"locus YAL026C, strain drs2, hits give low values",0.99
same,normalized growth,"locus YAL030W, strain snc1, hits give low values",0.963
same,normalized growth,"locus YBL061C, strain skt5, hits give low values",0.99
same,normalized growth,"locus YBR009C, strain hhf1, hits give low values",0.992
same,normalized growth,"locus YBR021W, strain FUR4, hits give low values",1.01
same,normalized growth,"locus YBR023C, strain chs3, hits give low values",0.987
same,normalized growth,"locus YBR171W, strain sec66, hits give low values",0.956
same,normalized growth,"locus YBR229C, strain ROT2, hits give low values",1.01
same,normalized growth,"locus YBR231C, strain swc5, hits give low values",0.967
same,normalized growth,"locus YBR279W, strain paf1, hits give low values",0.994
same,normalized growth,"locus YCL011C, strain gbp2, hits give low values",0.991
same,normalized growth,"locus YCL016C, strain dcc1, hits give low values",1.02
same,normalized growth,"locus YCL029C, strain bik1, hits give low values",1.01
same,normalized growth,"locus YCL061C, strain MRC1, hits give low values",0.972
same,normalized growth,"locus YCL069W, strain vba3, hits give low values",0.978
same,normalized growth,"locus YCR088W, strain abp1, hits give low values",0.987
same,normalized growth,"locus YDL005C, strain med2, hits give low values",0.952
same,normalized growth,"locus YDL035C, strain GPR1, hits give low values",1.02
same,normalized growth,"locus YDL040C, strain nat1, hits give low values",0.976
same,normalized growth,"locus YDL074C, strain BRE1, hits give low values",1
same,normalized growth,"locus YDL101C, strain DUN1, hits give low values",1.01
same,normalized growth,"locus YDL134C, strain PPH21, hits give low values",1.02
same,normalized growth,"locus YDL185W, strain tfp1, hits give low values",1.01
same,normalized growth,"locus YDL192W, strain arf1, hits give low values",1
same,normalized growth,"locus YDR001C, strain nth1, hits give low values",0.969
same,normalized growth,"locus YDR069C, strain doa4, hits give low values",0.951
same,normalized growth,"locus YDR101C, strain arx1, hits give low values",1.02
same,normalized growth,"locus YDR137W, strain rgp1, hits give low values",0.999
same,normalized growth,"locus YDR159W, strain sac3, hits give low values",0.937
same,normalized growth,"locus YDR162C, strain NBP2, hits give low values",1.02
same,normalized growth,"locus YDR195W, strain ref2",0.937
same,normalized growth,"locus YDR297W, strain sur2, hits give low values",0.981
same,normalized growth,"locus YDR318W, strain mcm21, hits give low values",1
same,normalized growth,"locus YDR334W, strain swr1, hits give low values",0.957
same,normalized growth,"locus YDR335W, strain msn5, hits give low values",0.978
same,normalized growth,"locus YDR388W, hits give low values",1
same,normalized growth,"locus YDR392W, strain spt3, hits give low values",1.06
same,normalized growth,"locus YDR502C, strain sam2, hits give low values",0.998
same,normalized growth,"locus YEL003W, strain gim4, hits give low values",0.979
same,normalized growth,"locus YEL037C, strain rad23, hits give low values",0.983
same,normalized growth,"locus YEL061C, strain CIN8 (second series), hits give low values",0.962
same,normalized growth,"locus YEL061C, strain CIN8, hits give low values",1.01
same,normalized growth,"locus YER015W, strain faa2, hits give low values",0.991
same,normalized growth,"locus YER016W, strain bim1, hits give low values",1.04
same,normalized growth,"locus YER110C, hits give low values",1.01
same,normalized growth,"locus YER111C, strain swi4, hits give low values",0.974
same,normalized growth,"locus YER155C, strain BEM2 (second series), hits give low values",0.961
same,normalized growth,"locus YER155C, strain BEM2, hits give low values",1
same,normalized growth,"locus YER167W, strain BCK2, hits give low values",1.01
same,normalized growth,"locus YFR010W, strain ubp6, hits give low values",0.965
same,normalized growth,"locus YGL078C, strain dbp3, hits give low values",1.01
same,normalized growth,"locus YGL086W, strain mad1, hits give low values",1.01
same,normalized growth,"locus YGL167C, strain pmr1, hits give low values",0.947
same,normalized growth,"locus YGL173C, strain kem1, hits give low values",0.962
same,normalized growth,"locus YGL227W, strain vid30, hits give low values",0.97
same,normalized growth,"locus YGL240W, strain doc1, hits give low values",0.948
same,normalized growth,"locus YGL248W, strain PDE1, hits give low values",1
same,normalized growth,"locus YGL253W, strain hxk2, hits give low values",1
same,normalized growth,"locus YGR135W, strain pre9, hits give low values",0.994
same,normalized growth,"locus YGR252W, strain gcn5, hits give low values",0.972
same,normalized growth,"locus YHR013C, strain ard1, hits give low values",1
same,normalized growth,"locus YHR027C, strain rpn1, hits give low values",0.988
same,normalized growth,"locus YHR030C, strain SLT2, hits give low values",1.01 and 1.03
same,normalized growth,"locus YHR079C, strain IRE1 (second series), hits give low values",0.997
same,normalized growth,"locus YHR079C, strain IRE1, hits give low values",1
same,normalized growth,"locus YHR094C, strain hxt1, hits give low values",1.01
same,normalized growth,"locus YHR129C, strain ARP1, hits give low values",1.01
same,normalized growth,"locus YHR142W, strain chs7, hits give low values",0.957
same,normalized growth,"locus YHR200W, strain rpn10, hits give low values",1
same,normalized growth,"locus YIL066C, strain RNR3, hits give low values",1.02
same,normalized growth,"locus YIL073C, strain SPO22, hits give low values",1.01
same,normalized growth,"locus YIL125W, strain kgd1, hits give low values",1.01
same,normalized growth,"locus YIR030C, strain dcg1, hits give low values",1.01
same,normalized growth,"locus YJL092W, strain hpr5, hits give low values",0.971
same,normalized growth,"locus YJL095W, strain BCK1 (second series), hits give low values",0.969
same,normalized growth,"locus YJL095W, strain BCK1, hits give low values",1 and 1.02
same,normalized growth,"locus YJL115W, strain asf1, hits give low values",0.978
same,normalized growth,"locus YJL129C, strain trk1, hits give low values",0.962
same,normalized growth,"locus YJL134W, strain LCB3, hits give low values",1.01
same,normalized growth,"locus YJL154C, strain vps35, hits give low values",0.958
same,normalized growth,"locus YJL164C, strain tpk1, hits give low values",1.01
same,normalized growth,"locus YJL166W, strain qcr8, hits give low values",0.916
same,normalized growth,"locus YJL168C, strain set2, hits give low values",1
same,normalized growth,"locus YJL187C, strain SWE1 (second series), hits give low values",1.01
same,normalized growth,"locus YJR043C, strain POL32, hits give low values",1.01
same,normalized growth,"locus YJR066W, strain TOR1, hits give low values",0.971
same,normalized growth,"locus YJR075W, strain HOC1, hits give low values",1.02
same,normalized growth,"locus YKL009W, strain mrt4, hits give low values",0.992
same,normalized growth,"locus YKL068W, hits give low values",1.01
same,normalized growth,"locus YKL085W, strain MDH1 (second series), hits give low values",1.02
same,normalized growth,"locus YKL085W, strain MDH1, hits give low values",1.02
same,normalized growth,"locus YKL160W, strain elf1, hits give low values",0.985
same,normalized growth,"locus YKR001C, strain vps1, hits give low values",1.01
same,normalized growth,"locus YKR026C, strain gcn3, hits give low values",0.972
same,normalized growth,"locus YLL001W, strain dnm1, hits give low values",0.923
same,normalized growth,"locus YLL026W, hits give low values",0.987
same,normalized growth,"locus YLL041C, strain sdh2, hits give low values",0.978
same,normalized growth,"locus YLR027C, strain aat2, hits give low values",0.993
same,normalized growth,"locus YLR039C, strain RIC1, hits give low values",0.955
same,normalized growth,"locus YLR058C, strain SHM2, hits give low values",1.01
same,normalized growth,"locus YLR102C, strain apc9, hits give low values",0.999
same,normalized growth,"locus YLR113W, strain HOG1, hits give low values",1.03
same,normalized growth,"locus YLR221C, strain rsa3, hits give low values",1.04
same,normalized growth,"locus YLR258W, strain gsy2, hits give low values",0.982
same,normalized growth,"locus YLR262C, strain YPT6 (second series), hits give low values",0.926
same,normalized growth,"locus YLR262C, strain YPT6, hits give low values",1.05
same,normalized growth,"locus YLR268W, strain sec22, hits give low values",1
same,normalized growth,"locus YLR320W, strain mms22, hits give low values",1
same,normalized growth,"locus YLR330W, strain CHS5, hits give low values",1.01
same,normalized growth,"locus YLR342W, strain FKS1 (second series), hits give low values",1
same,normalized growth,"locus YLR342W, strain FKS1, hits give low values",0.972
same,normalized growth,"locus YLR357W, strain rsc2, hits give low values",0.917
same,normalized growth,"locus YLR370C, strain arc18, hits give low values",0.987
same,normalized growth,"locus YLR371W, strain rom2, hits give low values",1
same,normalized growth,"locus YLR384C, strain iki3, hits give low values",0.976
same,normalized growth,"locus YLR418C, strain cdc73, hits give low values",0.981
same,normalized growth,"locus YML016C, strain PPZ1, hits give low values",1.01
same,normalized growth,"locus YML032C, strain rad52, hits give low values",0.994
same,normalized growth,"locus YML120C, strain ndi1, hits give low values",0.967
same,normalized growth,"locus YML124C, strain tub3, hits give low values",0.995
same,normalized growth,"locus YMR058W, strain fet3, hits give low values",0.976
same,normalized growth,"locus YMR078C, strain ctf18, hits give low values",1.01
same,normalized growth,"locus YMR125W, strain sto1, hits give low values",0.93
same,normalized growth,"locus YMR129W, hits give low values",0.993
same,normalized growth,"locus YMR205C, strain PFK2, hits give low values",0.953
same,normalized growth,"locus YMR223W, strain ubp8, hits give low values",1
same,normalized growth,"locus YMR231W, strain pep5, hits give low values",0.906 (active)
same,normalized growth,"locus YMR307W, strain GAS1, hits give low values",1.05
same,normalized growth,"locus YNL067W, strain RPL9B, hits give low values",1.01
same,normalized growth,"locus YNL071W, strain lat1, hits give low values",0.975
same,normalized growth,"locus YNL153C, strain GIM3, hits give low values",0.996
same,normalized growth,"locus YNL183C, strain NPR1, hits give low values",0.982
same,normalized growth,"locus YNL209W, strain ssb2, hits give low values",0.99
same,normalized growth,"locus YNL233W, strain BNI4, hits give low values",1.01
same,normalized growth,"locus YNL248C, strain rpa49, hits give low values",1
same,normalized growth,"locus YNL250W, strain rad50, hits give low values",0.995
same,normalized growth,"locus YNL271C, strain bni1, hits give low values",0.996
same,normalized growth,"locus YNL298W, strain CLA4, hits give low values",1
same,normalized growth,"locus YNL307C, strain MCK1, hits give low values",1
same,normalized growth,"locus YNL322C, strain KRE1 (second series), hits give low values",0.975
same,normalized growth,"locus YNL322C, strain KRE1, hits give low values",1.02
same,normalized growth,"locus YNR049C, strain mso1, hits give low values",0.983
same,normalized growth,"locus YNR052C, strain pop2, hits give low values",1
same,normalized growth,"locus YOL012C, strain htz1",1.17
same,normalized growth,"locus YOL147C, strain pex11, hits give low values",1.01
same,normalized growth,"locus YOR001W, strain rrp6, hits give low values",0.965
same,normalized growth,"locus YOR061W, strain CKA2, hits give low values",1.01
same,normalized growth,"locus YOR069W, strain VPS5, hits give low values",1.01
same,normalized growth,"locus YOR070C, strain gyp1, hits give low values",0.995
same,normalized growth,"locus YOR080W, strain dia2, hits give low values",0.947
same,normalized growth,"locus YOR083W, strain WHI5, hits give low values",0.964
same,normalized growth,"locus YOR106W, strain vam3, hits give low values",0.924
same,normalized growth,"locus YOR136W, strain idh2, hits give low values",1
same,normalized growth,"locus YOR144C, strain elg1, hits give low values",1.01
same,normalized growth,"locus YOR184W, strain ser1, hits give low values",0.999
same,normalized growth,"locus YOR231W, strain MKK1, hits give low values",1.03
same,normalized growth,"locus YOR265W, strain rbl2, hits give low values",0.971
same,normalized growth,"locus YOR270C, strain vph1, hits give low values",0.988
same,normalized growth,"locus YOR290C, strain snf2, hits give low values",1.02
same,normalized growth,"locus YOR316C, strain cot1, hits give low values",1.01
same,normalized growth,"locus YPL051W, strain arl3, hits give low values",1.02
same,normalized growth,"locus YPL055C, strain LGE1, hits give low values",1.02
same,normalized growth,"locus YPL078C, strain atp4, hits give low values",0.929
same,normalized growth,"locus YPL106C, strain sse1, hits give low values",0.94
same,normalized growth,"locus YPL240C, strain hsp82, hits give low values",0.989
same,normalized growth,"locus YPL256C, strain CLN2, hits give low values",1.04
same,normalized growth,"locus YPR119W, strain clb2, hits give low values",1.01
same,normalized growth,"locus YPR141C, strain kar3, hits give low values",1.01
same,normalized growth,"locus YPR163C, strain tif3, hits give low values",1
same,normalized growth,"locus YPR167C, strain met16, hits give low values",1
same,normalized growth,"strain wtn01, hits give low values",0.988
